Screens: PubChem, several laboratories
Myeloid diff MLP = induction of myeloid progenitor differentiation, primary screen, cell-based, flow cytometry, MLPCN library. AID 624256, 2012. calls only at 10 µM. 360,000 tested, 1% active. ER-HoxA9 myeloid progenitors, lysozyme-GFP differentiation;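 active = normalized GFP-positive differentiation at or above the plate's own cutoff, the solvent-only control mean plus 3 SD; inconclusive = no clear call, values can overlap the other calls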;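 note: cells exposed to compound for four days before flow analysis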
rCAG RNA binder = binders of r(CAG) RNA repeats, primary screen, biochemical, fluorescence | r(CAG) RNA repeat, TO-PRO-1 dye displacement fluorescence | inhibition, % at 3 µM | 370,000 tested, 1.3% active | AID 651821, 2012;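 active = inhibition above the plate cutoff, the mean of all test compounds on that plate plus 3 SD, cut at about 35% in these data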;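 note: 0% = DMSO alone and 100% = 100 µM mitoxantrone as full dye displacement; higher means more dye released from RNA so lower well fluorescence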
MPTP inh = mitochondrial permeability transition pore inhibitors, primary screen, biochemical, isolated mouse mitochondria, absorbance; Ca2+ swelling absorbance, 30 min; inhibition, % at 10 µM; 360,000 tested, 1.4% active; AID 602449, 2012;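 active = inhibition of 50% or more, scaled per plate between neutral and stimulator controls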;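 note: 0% = DMSO wells given calcium and 100% = 1 mM EGTA wells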
FAS-TE inh = FAS thioesterase domain inhibitors, primary screen, biochemical, fluorescence intensity, uHTS | AID 602261, 2012 | Fatty acid synthase (Homo sapiens), P49327 | inhibition, % at 15 µM | 360,000 tested, 0.67% active | recombinant FAS-TE, OMFH fluorogenic substrate, fluorescence endpoint;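 active = compounds whose normalised, plate-corrected inhibition of enzyme fluorescence in the single-dose primary screen is 50% or more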;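 note: 0% = DMSO with enzyme and 100% = substrate without enzyme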
NR3A LBD binder = binders of NR3A ligand-binding domain, primary screen, biophysical, differential scanning fluorimetry, uHTS | Glutamate receptor ionotropic, NMDA 3A (GRIN3A) ligand-binding domain | NR3A LBD differential scanning fluorimetry, Tm shift; 0% = protein alone, 100% = glycine-bound protein | Tm shift relative to glycine control, % at 25 µM | 340,000 tested, 2.5% active;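 active = melting temperature shift of at least 10% of the positive control shift, at one fixed dose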
MPTP counter = fluorescence retest of MPTP screen hits in isolated mitochondria, single concentration | shares compounds with MPTP inh | membrane potential, Rhodamine 123 fluorescence | inhibition, % at 10 µM | 5,000 tested, 78% active; in the data active = inhibition above about 22%;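 note: 0% = DMSO vehicle and 100% = positive control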
MPTP abs DR = mitochondrial permeability transition pore inhibitors, dose response, biochemical, absorbance, uHTS hits | shares compounds with MPTP inh | 780 tested, 58% active | isolated mitochondria swelling | AID 651561, 2012 | IC50, µM; in the data active = IC50 below about 20 µM
MPTP cs DR = fluorescent counter-screen in isolated mitochondria, dose response, counter-screen for MPTP inhibitor project, biochemical, fluorescence, uHTS hits; shares compounds with MPTP inh; isolated mitochondria counterscreen, fluorescence read-out; IC50, µM; 780 tested, 49% active; AID 651564, 2012; in the data active = IC50 below about 80 µM
Numbers without * were called inactive; i = inactive; ? = inconclusive; . = no result given; + = active, no number. Only some compounds are listed: those with a hit (about 5.7% of all), similar ones and a draw of the others.

SMILES | Myeloid diff MLP | rCAG RNA binder | MPTP inh | FAS-TE inh | NR3A LBD binder | MPTP counter | others
CN(Cc1ccccc1)C(=O)CN(c1ccc(F)cc1)S(=O)(=O)c1ccc2c(c1)OCCO2 | i | -5 | -1 | 14 | -1 | .
Cc1cccn2c(=O)c3cc(C#N)c(=NC(=O)c4ccco4)n(Cc4ccco4)c3nc12 | i | 11 | 6 | 28 | 6 | .
CN1/C(=C\C=C2/SC(=S)N(CC(=O)O)C2=O)C(C)(C)c2ccccc21 | i | -302 | 75* | -145 | 0 | 12
O=S(=O)(N/N=C1/CC(c2ccccc2)Oc2ccccc21)c1ccc(Br)cc1 (centres undefined) | i | 33 | 76* | 28 | 21* | 85*
COc1ccc(OCC2CCNCC2)cc1 | i | 0 | 5 | -6 | -1 | .
O=C(c1ccccc1Oc1ccccc1)N1CCC(Oc2cccnc2)CC1 | . | 0 | . | . | . | .
O=C(Nc1nc2ccc(F)cc2s1)C1CCN(S(=O)(=O)c2cc([N+](=O)[O-])ccc2Cl)CC1 | i | 21 | 96* | 29 | 8 | 84*
CC(C)Sc1nnc(-c2c[nH]c3ccccc23)n1C | i | -1 | 1 | 0 | 1 | .
COc1cccc(C2/C(=C(\O)c3ccc4c(c3)OCCO4)C(=O)C(=O)N2Cc2cccnc2)c1 (centres undefined) | i | 2 | 0 | -1 | -3 | .
COC(=O)C1=C(C)N(Cc2ccccc2)C(=NCc2cccc(C(F)(F)F)c2)N[C@H]1c1cccc(F)c1 | ? | 8 | 80* | 28 | -37 | -5
CCCCCCCCCCCCC/C=C/[C@@H](O)[C@@H](N)CO | i | 9 | 98* | -27 | 5 | -8
CNC(=S)N/N=C/c1cn(CCOc2cccc(OC)c2)c2ccccc12 | i | 10 | 0 | 34 | -5 | .
CCCCCCOc1ccc(/C(C)=N/NC2=NCCN2)cc1 | i | 12 | 94* | -138 | -3 | -2
NS(=O)(=O)c1ccc(CNC(=O)Cc2c(F)cccc2Cl)cc1 | i | 0 | 1 | -3 | -1 | .
Cc1ccc(S(=O)(=O)Nc2ccc(NC(=O)Nc3cccc(C(F)(F)F)c3)cc2)cc1 | i | 21 | 98* | 34 | 37* | 61*
COc1ccc(NC(=O)Nc2nnc(-c3cccs3)s2)cc1 | i | 33 | 69* | -2 | 16* | 69*
COCCCN(C(=S)Nc1cc(Cl)cc(Cl)c1)C(C)c1ccccn1 (centres undefined) | i | -1 | 91* | 9 | -2 | 87*
Cc1cc(/N=C/C=C2\N(C)c3ccccc3C2(C)C)n(CCC#N)n1 | i | -3 | 2 | -2 | -1 | .
NC(=O)c1c(N)[nH]c(C(=O)c2ccccc2)c1-c1ccccc1Cl | . | 6 | . | . | . | .
COc1ccc(NC(=O)C2(C)Cc3c(-c4cccc(C(N)=O)c4)ccnc3O2)cn1 (centres undefined) | i | -1 | -1 | -5 | . | .
Cc1nn(-c2ccccc2)nc1C(=O)Nc1nnc(C(F)(F)F)s1 | i | 5 | 73* | -1 | 5 | 79*
CCCC(=O)c1ccc(N2CCN(C(=O)c3ccccc3Br)CC2)c(F)c1 | i | -5 | 80* | 15 | 7 | 66*
C[C@H](CO)N1C[C@H](C)[C@H](CN(C)Cc2ccc(-c3ccccc3)cc2)Oc2ccc(NS(=O)(=O)c3ccccc3)cc2CC1=O | i | . | -2 | 27 | -4 | .
CC(C)n1c(-c2ccc(C(C)(C)C)cc2)n[nH]c1=S | i | -1 | 68* | 2 | 0 | 67*
CSc1cccc(NC(C)=O)c1 | i | 6 | 0 | 0 | -2 | .
SMILES | Myeloid diff MLP | rCAG RNA binder | MPTP inh | FAS-TE inh | NR3A LBD binder | MPTP counter | others
COC(=O)C1=C(C)N(Cc2cccc(C(F)(F)F)c2)C(=NCc2cc(OC)c(OC)c(OC)c2)NC1c1ccccc1C(F)(F)F (centres undefined) | . | 3 | . | . | . | .
FC(F)Sc1ccc(NC(=S)NCC2CCCCC2)cc1 | i | 4 | 103* | 36 | 31* | 80*
COc1cc(CCC(=O)Nc2ccc(Cl)c(C(F)(F)F)c2)cc(OC)c1OC | i | -3 | 46 | 25 | -2 | .
CN1CCN(C(=O)c2ccc3c(=O)n(Cc4ccc(Cl)cc4)c(=S)[nH]c3c2)CC1 | i | 0 | 93* | 6 | -6 | -13 | MPTP abs DR=18*;MPTP cs DR=>80
O=C1C=C(C2OC(CO)C(O)C2O)C(=O)N1 (centres undefined) | i | 1 | -2 | -5 | -2 | .
S=C(NCCSCc1c(Cl)cccc1Cl)Nc1ccccc1 | i | 2 | 79* | 21 | 10 | 86*
Cc1ccc(OCc2nc3ccccc3n2C(C(=O)NC(C)(C)C)c2ccncc2)cc1 (centres undefined) | i | 0 | -1 | . | . | .
O=C(Nc1ccc(S(=O)(=O)N2CCN(Cc3ccccc3)CC2)cc1)c1cnccn1 | i | 1 | 73* | 2 | 0 | 42*
Fc1ccc(NC(=S)Nc2ccc(Cl)cc2)cc1 | i | 1 | 80* | 0 | 4 | 107*
O=C(O)c1cc([N+](=O)[O-])ccc1NCc1ccccc1 | i | 11 | 1 | -4 | 0 | .
COc1cc(C(=O)N/C(=C\c2cn(S(=O)(=O)N(C)C)c3ccccc23)C(=O)N2CCCC2)cc(OC)c1OC | i | 2 | 0 | 11 | -3 | .
COc1ccc2nc3cc(Cl)ccc3c(Nc3cc(C(C)C)c(O)cc3C)c2c1 | ? | 16 | 84* | 5 | -7 | 109*
O=C(Nc1ccccc1)Nc1nnc(Cc2ccc([N+](=O)[O-])cc2)s1 | i | 16 | 93* | 0 | 16* | 89*
O=C1C2C3C=CC(C3)C2C(=O)N1/N=C/c1ccc(-c2ccccc2[N+](=O)[O-])o1 (centres undefined) | i | 4 | 1 | -7 | -3 | .
COC(=O)c1cc(NC(=O)Nc2cccc(Cl)c2)ccc1Cl | i | 25 | 90* | 34 | 38* | 73*
CCN(CC)CCOc1ccc(/C(=C(\Cl)c2ccccc2)c2ccccc2)cc1 | ? | 3 | 104* | 15 | 0 | -13
c1ccc(CCNc2ncnc3sccc23)nc1 | i | -1 | 61* | -3 | -1 | 16 | MPTP abs DR=i;MPTP cs DR=52*
COc1ccc(C(=O)N2CCCCC2c2cc(C(=O)NCc3ccccc3)no2)cc1 (centres undefined) | i | 0 | -1 | 2 | . | .
O=C(CN1CCN(Cc2ccccc2)CC1)N/N=C\c1ccccc1[N+](=O)[O-] | . | 2 | . | . | . | .
